{
  "source": "PubChem BioAssay (Tox21)",
  "note": "“And” between values parts separate entries of the source, which are not always exact repeats. Equal entries are not always repeated. Results filed as inconclusive are left out. Entries that show only a call come without a potency. The source made the active and inactive calls. The call rests on the fitted dose curve; in most records, active means well fitted activation curve with a large enough effect in the repeat runs; inconclusive means weak or mixed curves; inactive means flat fitted curve, though single readings scatter. Potency means the concentration at half of the fitted maximal effect.",
  "data": [
    {"test": "A CellTox Green Cytotoxicity Assay to monitor cytotoxicity in HEK293 cells - 32 hour (AID 1224881); further: nearly all actives have a fitted effect of over 40% in size", "conditions": "CellTox Green fluorescence; series mostly up to 76.8 µM", "from_the_text": "National Center for Advancing Translational Sciences [NCATS]\nNIH Chemical Genomics Center [NCGC]\nU.S. Environmental Protection Agency [EPA]\nNational Institutes of Environmental Health Sciences [NIEHS]\nNational Toxicology Program [NTP]\nCell-based models are critical for drug discovery. Determining the natural cytotoxic effects resulting from test compounds is an essential research activity. A CellTox Green Cytotoxicity Assay to monitor cytotoxicity in real time of continues cell culture during 40 hours of the compound treatment was used to screen Tox21 10K library compounds in Hek293 cells. CellTox Green Cytotoxicity Assay is a nonlytic, homogeneous, biofluorescent method to measure cytotoxicity in cell culture after experimental manipulation. The assay system uses a proprietary asymmetric cyanine dye that is excluded from viable cells but preferentially stains the dead cell's DNA. […] Viable cells produce no appreciable increases in fluorescence. Therefore, the fluorescence signal produced by the binding interaction with dead cell DNA is proportional to cytotoxicity.\nThe mixture of Hek293 cell suspension and reagents were dispensed at 600cells/6 ul/well in 1536-well tissue culture treated black solid bottom plates using a Multidrop dispenser. After the assay plates were incubated at a 37 C/5% CO2 incubator for 5 hours, 23 nL of compounds dissolved in DMSO, positive and negative controls was transferred to the assay plate by a pintool work station. The plates were incubated at 37 C for 40 hours. The fluorescence intensity were measured at 0h, 8h, 16h, 24h, 32h and 40h time points using ViewLux plate reader during compound treatment.", "values": [
      {"smiles": "C/C=C/C(=O)C1=C(C)CCCC1(C)C", "Potency": "inactive"},
      {"smiles": "Clc1ccc(C(c2ccccc2Cl)C(Cl)Cl)cc1", "note": "(stereo not given)", "Potency": "inactive"},
      {"smiles": "CC(C)=C1CC[C@@H](C)CC1=O", "Potency": "inactive"},
      {"smiles": "CCCC(CC)CCCCCCCN", "note": "(stereo not given)", "Potency": "44.7 µM (active)"},
      {"smiles": "S=P(N1CC1)(N1CC1)N1CC1", "Potency": "inactive"},
      {"smiles": "SCCCCCCCCS", "Potency": "inactive"},
      {"smiles": "CCCCCCS", "Potency": "inactive"},
      {"smiles": "Brc1ccccn1", "Potency": "inactive"},
      {"smiles": "COC(=O)NCCC[Si](OC)(OC)OC", "Potency": "inactive"},
      {"smiles": "O=C1C=CC(=O)N1c1ccccc1", "Potency": "11 µM (active)"},
      {"smiles": "Cn1cnc2ncnc(N)c21", "Potency": "inactive"},
      {"smiles": "CCCOc1sc(C(=O)N2CCC(c3cc(CN)ccc3F)CC2)c(C)c1Br", "Potency": "31.8 µM (active)"},
      {"smiles": "ClC/C=C\\CCl", "Potency": "inactive"},
      {"smiles": "CC1CCCCC1", "Potency": "inactive"},
      {"smiles": "CCCCCCCCCCCCCCNCCO", "Potency": "19 µM (active)"},
      {"smiles": "C=CC(=C)CCC=C(C)C", "Potency": "inactive"},
      {"smiles": "CC(=O)O[C@@H]1C[C@@H]2CC[C@@]1(C)C2(C)C", "Potency": "inactive"},
      {"smiles": "C[C@@]12C(=O)OC(=O)[C@]1(C)C1CCC2O1", "Potency": "inactive"},
      {"smiles": "CNC(=S)NN", "Potency": "inactive"},
      {"smiles": "Cc1cc(Nc2ccc(O)cc2)ccc1N", "Potency": "43.5 µM (active)"},
      {"smiles": "C=CC(=C)CC/C=C(\\C)CCC=C(C)C", "cytotoxicity increase": "1.9% [at 15.8 µM] (inactive)"},
      {"smiles": "O=C1OC(=O)c2cccc3cccc1c23", "Potency": "inactive"},
      {"smiles": "CC(=O)OC1CCCCC1", "Potency": "inactive"},
      {"smiles": "CN(C)CCN1CCOCC1", "Potency": "inactive"},
      {"smiles": "CCOB(OCC)OCC", "Potency": "inactive"},
      {"smiles": "C#CC(O)CCC", "note": "(stereo not given)", "Potency": "inactive"},
      {"smiles": "CC1=CCC(=O)O1", "Potency": "inactive"},
      {"smiles": "CCC(C)c1ccccc1", "note": "(stereo not given)", "Potency": "inactive"},
      {"smiles": "Nc1ccc2cc3ccc(N)cc3nc2c1", "Potency": "43.6 µM (active) and 21.3 µM (active)"},
      {"smiles": "Cc1ccc(O)cn1", "Potency": "inactive"},
      {"smiles": "Clc1cc(Cl)c(-c2c(Cl)c(Cl)cc(Cl)c2Cl)cc1Cl", "Potency": "inactive"},
      {"smiles": "NCCCCCCNCCCCCCN", "Potency": "inactive"},
      {"smiles": "CCCCCCCC(OC)OC", "Potency": "inactive"},
      {"smiles": "CCCCCCCCCCCCCCCC", "Potency": "inactive"},
      {"smiles": "CN(C)c1ccc(N=Nc2ccccc2C(=O)O)cc1", "Potency": "inactive"},
      {"smiles": "CNC(=O)c1cc(Oc2ccc(NC(=O)Nc3ccc(Cl)c(C(F)(F)F)c3)cc2)ccn1", "Potency": "inactive"},
      {"smiles": "CCC(C)c1cc([N+](=O)[O-])cc([N+](=O)[O-])c1OC(=O)OC(C)C", "note": "(stereo not given)", "Potency": "inactive"},
      {"smiles": "CN1[C@@H]2CC[C@H]1CC(OC(=O)C(CO)c1ccccc1)C2", "note": "(stereo not given in full)", "Potency": "inactive"},
      {"smiles": "CCCCCCCCCCOCC(O)CN", "note": "(stereo not given)", "Potency": "26.8 µM (active)"},
      {"smiles": "Cc1occc1SSc1ccoc1C", "Potency": "54.9 µM (active)"}
    ]}
  ]
}
